# Source: paper PMC4336329 (PLoS ONE, 2015)
# Among all 310,000 compounds or so, about 14,000 (4.5%) showed an effect of 50% or more. The effect is printed as a negative number. Many of the other results were omitted from the sample, so strong results are more common in it than they were.
# Target: human ether-à-go-go-related gene (hERG) potassium channel (human, UniProt Q12809)
# Assay: primary screen, population patch clamp on CHO cells stably expressing hERG; higher = less effect of the substance
# 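Further: peak tail current of the secondary pulse compared with the same well before compound.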
# human ether-à-go-go-related gene (hERG) potassium channel, sequence (Q12809 whole entry, looked up): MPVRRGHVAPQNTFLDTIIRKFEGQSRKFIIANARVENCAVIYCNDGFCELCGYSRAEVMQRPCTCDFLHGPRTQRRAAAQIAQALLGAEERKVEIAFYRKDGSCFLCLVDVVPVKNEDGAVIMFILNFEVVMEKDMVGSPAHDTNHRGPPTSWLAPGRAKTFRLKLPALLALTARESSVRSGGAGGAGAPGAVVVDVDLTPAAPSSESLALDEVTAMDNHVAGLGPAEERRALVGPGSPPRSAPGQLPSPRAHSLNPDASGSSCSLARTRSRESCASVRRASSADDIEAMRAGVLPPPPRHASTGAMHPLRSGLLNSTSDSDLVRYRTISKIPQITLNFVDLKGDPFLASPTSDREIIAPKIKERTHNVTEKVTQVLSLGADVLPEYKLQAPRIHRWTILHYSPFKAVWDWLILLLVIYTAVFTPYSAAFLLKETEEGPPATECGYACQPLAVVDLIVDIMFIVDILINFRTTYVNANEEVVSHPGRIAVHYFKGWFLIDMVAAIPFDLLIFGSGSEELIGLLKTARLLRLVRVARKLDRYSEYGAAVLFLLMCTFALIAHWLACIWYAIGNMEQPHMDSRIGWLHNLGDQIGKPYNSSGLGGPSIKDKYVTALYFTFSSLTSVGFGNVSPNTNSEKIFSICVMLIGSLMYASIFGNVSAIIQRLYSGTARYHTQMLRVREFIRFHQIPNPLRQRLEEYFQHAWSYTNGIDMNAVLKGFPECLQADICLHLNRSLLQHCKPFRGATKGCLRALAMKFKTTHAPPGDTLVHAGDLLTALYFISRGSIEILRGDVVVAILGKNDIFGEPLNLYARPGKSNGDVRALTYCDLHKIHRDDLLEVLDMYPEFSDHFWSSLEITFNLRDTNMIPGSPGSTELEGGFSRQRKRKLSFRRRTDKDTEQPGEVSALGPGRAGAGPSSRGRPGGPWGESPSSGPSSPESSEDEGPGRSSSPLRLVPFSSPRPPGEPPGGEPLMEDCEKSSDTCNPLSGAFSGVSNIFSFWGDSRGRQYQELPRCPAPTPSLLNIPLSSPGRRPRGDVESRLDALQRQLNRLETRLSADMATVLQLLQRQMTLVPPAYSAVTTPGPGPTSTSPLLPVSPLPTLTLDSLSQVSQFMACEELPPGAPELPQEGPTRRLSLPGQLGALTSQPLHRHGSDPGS
row,SMILES,"hERG current change (%, negative = inhibition) at 10uM [%]"
1,CCNC(=O)NC(=O)C(C)OC(=O)Cc1coc2cc3c(cc12)CCC3 (centres unmarked),26.6
2,CCCCNC(=O)c1onc(CSc2ccc(Cl)cc2)c1C(=O)NCCCC,-20.5
3,Cn1nnc2cc(C(=O)N3CCN(c4ccccc4)CC3)ccc21,-3.95
4,CC(=O)Nc1ccc(-c2csc(NC(=O)C3CCN(S(=O)(=O)c4cccs4)CC3)n2)cc1,-2.9
5,CCn1c(=O)c(C(=O)CN2CCOCC2)c(N)n(Cc2ccccc2)c1=O,-19
6,CC(C)OC(=O)C(C#N)c1nc2ccccc2nc1N1CCN(Cc2ccccc2)CC1 (centres unmarked),-18.6
7,CCN(CC)CCNC(=O)c1ccc(Sc2ccc(Cl)cc2)c(NC(C)=O)c1,-61.7
8,CNC(=S)N/N=C(\C)c1ccc2c(c1)OCCO2,9.21
9,O=C(COc1ncnc2c(Cl)cc(Cl)cc12)NCCC1=CCCCC1,12.4
10,O=C(c1cc(COc2ccc(F)c(F)c2)on1)N1CCN(C2CCCCC2)C(=O)C1,-56.2
11,Cc1ccsc1C(=O)C1CCCN(Cc2ccn[nH]2)C1 (centres unmarked),6.96
12,CCc1cc2c(=O)[nH]cnc2s1,-3.48
13,COc1ccc(OC)c(NC(=O)C2CCN(C(=O)c3cccs3)CC2)c1,15.7
14,CCOc1ccc(N2C(=O)CC(NCC3CCCO3)C2=O)cc1 (centres unmarked),2.22
15,COCCNCC(=O)N1CCCCCC1.O=C(O)C(=O)O,-24.6
16,O=C(NCCCN1CCOCC1)C1CCN(S(=O)(=O)c2cccc(C(F)(F)F)c2)CC1,-9.45
17,Oc1ccc(/C=N/Nc2nccnc2Cl)c(O)c1,0.455
18,CCc1ccc(CNCCc2ccc(F)cc2)cc1,-72.8
19,COc1ccc(Br)c(-c2nnc(CS(=O)(=O)c3ccccc3)o2)c1,-29.3
20,NC(=O)C1CCN(CC(=O)Nc2nccs2)CC1,10.9
21,O=C(NCCc1ccc(F)cc1)NC12CC3CC(CC(C3)C1)C2,-13.4
22,C#CCNc1ccncc1S(=O)(=O)NC(=O)NC(C)C.O=[N+]([O-])O,-1.14

row,SMILES,"hERG current change (%, negative = inhibition) at 10uM [%]"
1,O=C(CCN1CCN(CCO)CC1)Nc1ccc(Br)cc1,1.76
2,O=C1CN(C(=O)c2ccccc2F)C(c2ccc(F)cc2)c2cc(Br)ccc2N1 (centres unmarked),-23
3,CCCCCCn1c(O)c(C=NCCN2CCCCC2)c(=O)[nH]c1=O,-51.9
4,CN(C)CCn1c2c(c(SCC(=O)Nc3cccc(C(F)(F)F)c3)nc1=O)CCCC2,-68.8
5,COc1ccc(OC)c(NC(=O)c2cc(S(=O)(=O)N(C)C)ccc2N2CCCC2)c1,-68.1
6,N#C/C(=C\c1cccc([N+](=O)[O-])c1)C(=O)Nc1cccnc1,21.3
7,C=CCOc1ccccc1CNCc1cccnc1.Cl,12.6
8,CCCC(=O)Nc1ccc(-c2cn3cccnc3n2)cc1,3.08
9,CCOc1ccc(CNC(=O)CCCn2nc(CC)n3c(cc4occc43)c2=O)cc1,-24.7
10,CCOC(=O)C1=C(C)OC(N)=C(C#N)C1c1cccs1 (centres unmarked),8.62
11,CSc1ncc(CN2CCCC(C(=O)c3sccc3C)C2)cn1 (centres unmarked),-55.2
12,O=C(NCCc1c[nH]c2ccccc12)OCCSS(=O)(=O)[O-].[Na+],9.49
13,CCOc1ccc2c(c1)C(N(CCN1CCOCC1)C(=S)Nc1ccccc1OC)CC(C)(C)O2 (centres unmarked),-24.9
14,CNCC1(c2ccccc2)CCCC1.Cl,15.1
15,COc1ccc(S(=O)(=O)NCCSCc2ccccc2C)cc1Br,-1.29
16,CCc1ccccc1NC(=O)CC(NCc1ccccc1)C(=O)O (centres unmarked),22.5
17,COc1cc2ccccc2cc1C(=O)NCCCN1CCOCC1,-5.9
18,O=C(N/N=C/c1cn(-c2ccccc2)nc1-c1ccc2c(c1)OCCO2)c1ccncc1,15.2
19,N=c1c(C(=O)NC2CCCCC2)cc2c(=O)n3ccccc3nc2n1CCc1ccccc1,-81.1
20,O=C(NC1CCN(Cc2ccccc2)CC1)c1ccc2c(c1)[nH]c(=O)n2Cc1ccc(F)cc1,-21.8
21,COc1ccc(CN2C(=NC(=O)CCC3CCCC3)SC3CS(=O)(=O)CC32)cc1 (centres unmarked),19.7
22,CCCNC(=O)C(Cc1ccc(I)cc1)NC(=O)c1ccc(C#N)cc1 (centres unmarked),8.48

row,SMILES,"hERG current change (%, negative = inhibition) at 10uM [%]"
1,CCN1CCN(CCOc2cccc(Oc3ccccc3)c2)CC1.O=C(O)C(=O)O,-61.1
2,COc1ccccc1N1CCN(CCC(=O)Nc2ccc3c(c2)OCO3)CC1,-26.7
3,Clc1ccc(-n2c(SC/C=C/c3ccccc3)nnc2-c2cccnc2)cc1,-50.3
4,COc1ccc(Br)cc1/C=N/Nc1ccccn1,14.8
5,CCCCn1c(SCC(=O)Nc2cccc(C)n2)nnc1-c1ccco1,-76
6,Cn1c(=O)c2[nH]c(COc3ccc(C(C)(C)C)cc3)nc2n(C)c1=O,-55.1
7,CC(C)n1nc(C(=O)NNC(=O)c2ccncc2)c2ccccc2c1=O,3.56
8,COc1cccc(CNCc2ccccn2)c1OC,5.32
9,Cc1cc(NC(=O)c2cccc(S(=O)(=O)N3c4ccccc4CC3C)c2)no1 (centres unmarked),-7.3
10,COc1ccc(OC)c(S(=O)(=O)N2CCC(C(=O)N3CCCC3)CC2)c1,7.71
11,COC(=O)C(C)N=Cc1ccccc1 (centres unmarked),12.9
12,CC(=O)c1cccc(NC(=O)CCS(=O)(=O)c2cc3c(cc2C)NC(=O)CO3)c1,1.62
13,CCCCOC(=O)C(C)Sc1n[nH]c(=O)[nH]c1=O (centres unmarked),-5.93
14,O=C(Nc1ccccc1Cl)N1CCN(c2ccc3nnc(-c4ccccc4)n3n2)CC1,-73.5
15,COC(=O)c1sccc1NC(=O)CC1C(=O)NCCN1C(=O)c1ccc(N(C)C)cc1 (centres unmarked),7.57
16,COC(=O)[C@H]1[C@H]2C[C@H]3c4[nH]c5ccccc5c4CCN3C[C@@H]2CC[C@@H]1O,-12.5
17,O=C(O)CCC(=O)Nc1ccccc1C(=O)Nc1ccccc1,15.6
18,CC1(C)O[C@@H]1COc1c2ccoc2cc2oc(=O)ccc12,-19.4
19,CCC(C)c1ccccc1NC(=O)CN1CCN(C/C=C/c2ccccc2)CC1 (centres unmarked),-60.4
20,COc1ccc(-c2nnc(SCC(=O)NCc3cccs3)n2CC(C)C)cc1,-15.2
21,COc1ccc(N2CCN(C(=O)c3ccc(Br)cc3)CC2)c([N+](=O)[O-])c1,-72.3
22,COc1ccc(-c2cn3c(C)c(C(=O)N4CCN(c5ccccc5F)CC4)sc3n2)cc1,-29.8

row,SMILES,"hERG current change (%, negative = inhibition) at 10uM [%]"
1,CCCCN(CCCC)CCNC(=O)CN1C(=O)COc2ccc(S(=O)(=O)N3CCOCC3)cc21,-42.3
2,O=[N+]([O-])c1ccc(/C=N\N2CCN(c3ccc(Cl)cc3)CC2)cc1,16.8
3,Cc1cc(F)ccc1N1CCC(N2CCN(CCC(C)C)C(CCO)C2)CC1 (centres unmarked),-63.5
4,Cc1ccc(NC(=O)CN(C)CC(=O)Nc2sc3c(c2C(N)=O)CCC3)cc1,-55.5
5,CCC(O)(CC)C(=O)N/N=C/c1cc(Br)cc(Br)c1O,-1.02
6,CCOC(=O)C1=NN(C(=O)Cc2ccccc2)C(O)(C(C)(C)C)C1 (centres unmarked),9.74
7,CN(C)CCCN1C(=O)c2cccc3cccc(c23)C1=O,-16
8,O=C(Nc1nccs1)c1ccc(COc2ccc(F)cc2)o1,8.63
9,Cl.OC(CNCc1ccncc1)c1ccccc1 (centres unmarked),6.97
10,COCC1CCN(C(=O)c2cc(COc3ccc4c(c3)CCCC4)on2)C1 (centres unmarked),-24.9
11,O=C(O)c1cccc2c1/C(=N/Nc1ccc([N+](=O)[O-])cc1[N+](=O)[O-])c1ccccc1-2,19.7
12,O=C1CN(CC(=O)Nc2ccc(SC(F)F)cc2)CCN1,-32.6
13,CCOC(=O)C1CCN(C(=O)Cc2ccc(C)cc2)CC1,-1.62
14,CCNCCOC(c1ccccc1)c1ccccc1.Cl,-31.8
15,Cc1nc(=S)c2c([nH]1)-c1ccccc1CC21CCCCC1,10.8
16,Cc1cccc(N2CCN(S(=O)(=O)c3c(C)[nH]c(C)c3C(=O)N3CCCC3)CC2C)c1 (centres unmarked),-19.2
17,Cc1ccc(-c2nn(CC(=O)NN3CCOCC3)c(=O)c3ccccc23)cc1,-1.66
18,CCOc1cc(N2CCOCC2)c(OCC)cc1NC(=O)CSc1ccccc1C(=O)O,5.72
19,CC(=O)NS(=O)(=O)c1cccnc1Nc1ccc(Cl)c(Cl)c1,16.1
20,O=S1(=O)N=C(N2CCc3ccccc3C2)c2ccccc21,-39
